B1: design_599_7ce25d4d-e004-4b84-a16f-baf856d943ab_748_dldesign_0_cycle1_af2pred (protein)
chain: SKEEIKKQSELMKKATRYVKEAGKAAKVLGEEGKKKVEEMVKLRDQAADSDVETAKKLTEEIEKEAEEVIKKAEEKEK
B2: design_599_7ce25d4d-e004-4b84-a16f-baf856d943ab_929_dldesign_0_cycle1_af2pred (protein)
chain: GLDAVTDALAEAFYASREIEKIDPELGKELLEYAKELAKKAIAGTPEAAKKLAEEIKKKTEEKLKEAEEKAKKE
B3: design_599_7ce25d4d-e004-4b84-a16f-baf856d943ab_378_dldesign_0_cycle1_af2pred (protein)
chain: AAAAILAATDAEVAAILAKGAEEIAKAAKEEGPEAAKKVATEVLEKANDVIAEGGVKAGLSAKEISARINAAQKEVRAIAEKAIEAAA
B4: design_599_7ce25d4d-e004-4b84-a16f-baf856d943ab_441_dldesign_0_cycle1_af2pred (protein)
chain: GKKEEAEKKMKKAYEKMKKLAEEAGKAKDPKEAYEYLLKIEEVGAEAINYAAKIGDKETAREAAKKYRELFREAVKKAQAAGKA
B5: design_599_7ce25d4d-e004-4b84-a16f-baf856d943ab_290_dldesign_0_cycle1_af2pred (protein)
chain: SEARRERLRAEAEEAIEKLKEAAKQAFEAGNGEAALVAVRAAARARRLLADPATVEEGLRVAKEGLEKAEKLLKE
B6: design_599_7ce25d4d-e004-4b84-a16f-baf856d943ab_1040_dldesign_0_cycle1_af2pred (protein)
chain: EKLKERYKAAAKNLEKAAESKDKNEAKALIGRAEALALNASADPAAPEIAKLADEALEAVYKDLEKGKELAKKAAEKAKEAAA
B7: design_599_7ce25d4d-e004-4b84-a16f-baf856d943ab_1128_dldesign_0_cycle1_af2pred (protein)
chain: MLSKEASEVIKKAVKAAKKVAEAGKKLGIGEKAKKEAAKKVEEVADAVVESLEKGKEAAEKFAKEAEVLAKLAKA
B8: design_599_7ce25d4d-e004-4b84-a16f-baf856d943ab_519_dldesign_0_cycle1_af2pred (protein)
chain: MEAALEALKKAAAEAANLVYDAADIGAEEAEKAAKEAIKKIKDTATPELAPLAKEYAEKLGKTAERLIENNKYGEELKK
B9: design_599_7ce25d4d-e004-4b84-a16f-baf856d943ab_284_dldesign_0_cycle1_af2pred (protein)
chain: AEVEAFKAAAEKYYKKAKEYFEKAKKTGSKSLYLKGASYAELALHNLENAAKAAAAKDPAEGAKLQKELKETKEELDKLYEEARKAAV
B10: design_599_7ce25d4d-e004-4b84-a16f-baf856d943ab_845_dldesign_0_cycle1_af2pred (protein)
chain: NELEKAAKAAEAVAKALRAAAEAGPTPESLAAVEALAKEAAKVDEAAADIARAAVAAARADPARAAEALRRGARIAKRLAEDYKKAI
B11: design_599_7ce25d4d-e004-4b84-a16f-baf856d943ab_173_dldesign_0_cycle1_af2pred (protein)
chain: SEAEKVIEEARKKAEEAREFIKKIREEGGNPEAAELALQALSHFKAAEALAKSGENLESAKKHLEEGKKLLEEAKELYE
B12: design_599_7ce25d4d-e004-4b84-a16f-baf856d943ab_451_dldesign_0_cycle1_af2pred (protein)
chain: EKITAVNEAEAYLEALKHAAEVLTKIDPSLKPEAEKAIKEGEKLVKEAKEGNAETAKKAAEEIRKLLKEVIELGKKAKA
B13: design_599_7ce25d4d-e004-4b84-a16f-baf856d943ab_506_dldesign_0_cycle1_af2pred (protein)
chain: MEEEKKAIEEAKERAKEIAEKAVKEAKKAKTPKEISEAIREMVRKLRELVKEVREKYSEETAEKVKEIAAKERLKAVDEIAAAK
B14: design_599_7ce25d4d-e004-4b84-a16f-baf856d943ab_358_dldesign_0_cycle1_af2pred (protein)
chain: HMKYIELLDRINKVSKELQEAYKEASKDPENKPKVEELAKEASELRDKGYDEPEKAEEYLKKMEELAKEMKKLAKE
B15: design_599_7ce25d4d-e004-4b84-a16f-baf856d943ab_347_dldesign_0_cycle1_af2pred (protein)
chain: AEAEKAKATADAKKEAKAFAEEAKKKAEEASKGTPEDVKKERDKVAAEFDKKIAEAAGNPEAAAAYAEARHEAKAEYDLAYVKAK
B16: design_599_7ce25d4d-e004-4b84-a16f-baf856d943ab_360_dldesign_0_cycle1_af2pred (protein)
chain: TAAITEARDAAVEARGDVELAKAKNAKAEEYEKAAKKAEEAKKKLKEVLETVELSEEERETAERMIEAMERAAEEARKLAKEKK
B17: design_599_7ce25d4d-e004-4b84-a16f-baf856d943ab_718_dldesign_0_cycle1_af2pred (protein)
chain: SELTEKVNKEADELRKRAREIGETARRLAEEAAKHDPAAAEEIRRLASLSIQKLFEGDEEEAERYWEEAVALAKAAVA
B18: design_599_7ce25d4d-e004-4b84-a16f-baf856d943ab_928_dldesign_0_cycle1_af2pred (protein)
chain: AAAKEEAEKRAKKALEEGEKAAKEIEKSNAEEARKIAKEFREKAKELVADPEASPEEKKALAEGAQKAYEAAAEKEAKE
B19: design_599_7ce25d4d-e004-4b84-a16f-baf856d943ab_219_dldesign_0_cycle1_af2pred (protein)
chain: MDPAELAAAKQAEAEAIIAETKAKAEKYIEEAKKSKKYVEALQYVGRAEVLLDSTVSYLTKNVGPEAGEKAQEIADKTVKEGFEIVKK

biological target: VTCN1, Q7Z7D3
Sequence (Q7Z7D3 whole entry): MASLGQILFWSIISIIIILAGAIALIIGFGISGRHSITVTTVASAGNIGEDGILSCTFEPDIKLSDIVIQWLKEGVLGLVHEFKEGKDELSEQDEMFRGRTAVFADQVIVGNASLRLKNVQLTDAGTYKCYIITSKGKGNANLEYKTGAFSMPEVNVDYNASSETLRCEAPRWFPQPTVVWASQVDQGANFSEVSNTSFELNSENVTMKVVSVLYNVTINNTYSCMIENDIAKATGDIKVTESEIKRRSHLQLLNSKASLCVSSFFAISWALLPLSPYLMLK

Binding in a display sort, inactive:
B1 not found
B2 not found
B3 not found
B4 not found
B5 not found
B6 not found
B7 not found
B8 not found
B10 not found
B11 not found
B12 not found
B13 not found
B14 not found
B15 not found
B16 not found
B17 not found
B18 not found
B19 not found

Binding in a display sort, active:
B9 binds

— article PMC13494018
